Data on 14 molecules can be found in PubChem BioAssay.

Calls of active or inactive are those of the source.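 Rule for the calls, unless noted: active = fluorescence slope after compound addition differing from the mean of all screened samples at 99.7% confidence, in either direction; inactive = the rest.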

In general, inhibition refers to the drop in the measured response relative to a control, in per cent.

A short description of experiment [1]: inhibitors of TNFa-induced NFkB p65 translocation, primary screen, imaging, HUVEC, MLSMR starter and 10KST1 sets (AID 438;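 active = inhibition above 20% together with a positive visual image hit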;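 note: compound added about 3h40 before a 20 min TNFalpha stimulation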;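 for inhibition: signal is the nuclear over cytoplasmic p65 intensity ratio per well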). The conditions noted are these: HUVEC TNFa-induced p65 nuclear translocation; cell count: measured here: nuclei count (cytotoxicity indicator), at 2.08 µM; inhibition: at 2 µM, stronger effect = higher value, 0% TNFa-plus-vehicle, 100% no-TNFa wells.

A short description of experiment [2]: inhibitors of mutant huntingtin aggregation, primary screen, imaging, exon1htt(103Q)mCFP cells, high-content imaging (AID 483;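 active = visual image review flags a hit and inhibition of aggregation exceeds 20%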;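 note: compound exposure lasted 3 days before fixation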;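 for nuclei count: percent of the per-plate median nuclei count of sample wells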). The conditions noted are these: exon1htt(103Q)mCFP cell line, aggregate imaging, at 2 µM; inhibition of aggregation: stronger effect = higher value; nuclei count: measured here: cell count, toxicity.
A short description of experiment [3]: inhibitors of E-selectin induction by TNFa, primary screen, imaging, HUVEC, immunofluorescence, MLSMR starter and 10KST1 sets (AID 487;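 active = visually confirmed hit in the image check and inhibition above 20%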;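 for inhibition: signal is fraction of cell area covered by stained E-selectin grains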;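 for nuclei count: 100% = median nuclei count of all wells on the same plate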). The conditions noted are these: HUVEC TNFalpha-induced E-selectin immunofluorescence imaging, at 2 µM; inhibition: stronger effect = higher value; nuclei count: measured here: cell number, toxicity.
Experiment [4] has as its target Voltage-gated potassium channel subunit beta-2 (Rattus norvegicus) (UniProt P62483). Briefly: KvBeta enzyme negative modulators, primary screen, biochemical, NADPH fluorescence (AID 622;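 active = fluorescence slope higher than the sample average by over 3 SD, cut at about -0.22 in these data, passing the limit was not always enough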;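 note: slope of raw intensity against log time taken from 70 to 1610 s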). The conditions noted are these: recombinant KvBeta, 4-cyanobenzaldehyde reduction, at 10 µM, stronger effect = higher value.
The target is the same in experiment [5]. Description: KvBeta positive modulators, primary screen, biochemical, NADPH fluorescence (AID 623;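 active = NADPH fluorescence slope more negative than the mean of all samples by about 3 SD, 99.7% confidence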;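 note: fluorescence intensity change per second fitted from 20 to 320 s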). The conditions noted are these: Recombinant KvBeta, NADPH fluorescence decrease slope, 10 min; at 10 µM; stronger effect = lower value.
Experiment [6] addresses Alpha-2C adrenergic receptor (Homo sapiens) (UniProt P18825). Briefly: modulators of alpha2C/GIRK thallium flux, primary screen, cell-based, HEK293 alpha2C/GIRK1/2 (AID 624).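 Note: slope of fluorescence ratio to pre-addition baseline per second over 15 to 24 s.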 The conditions noted are these: thallium flux BTC fluorescence, at 10 µM, actives lie on both sides.
Experiment [7] in a line: inhibitors of Sendai virus-induced IRF3 signaling, primary screen, TLR/RLR signaling modifier project, cell-based, Sendai virus stimulus, luciferase, 10K MLSCN set (AID 602276;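 active = inhibition at or above 50% at 10 µM; inactive = inhibition below 50%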;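 note: firefly luciferase from ISG56 promoter only with Renilla not read in this screen; 0% = Sendai virus plus DMSO and 100% = medium plus DMSO without virus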). The conditions noted are these: HEK293 RL24 IRF3 luciferase reporter, at 10 µM, stronger effect = higher value. (A reporter such as luciferase makes a cellular process visible.)
The nature of experiment [8]: inhibitors of poly I:C-induced TLR3 signaling, primary screen, cell-based, poly I:C stimulus, luciferase, 10K MLSCN set (AID 602277;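 active = inhibition of the reporter signal at or above 50%; inactive = inhibition below 50%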). The conditions noted are these: HEK293-TLR3 RL24 IRF3 luciferase reporter, at 10 µM, stronger effect = higher value.

Chain of Alpha-2C adrenergic receptor (Homo sapiens) (P18825 whole entry, looked up): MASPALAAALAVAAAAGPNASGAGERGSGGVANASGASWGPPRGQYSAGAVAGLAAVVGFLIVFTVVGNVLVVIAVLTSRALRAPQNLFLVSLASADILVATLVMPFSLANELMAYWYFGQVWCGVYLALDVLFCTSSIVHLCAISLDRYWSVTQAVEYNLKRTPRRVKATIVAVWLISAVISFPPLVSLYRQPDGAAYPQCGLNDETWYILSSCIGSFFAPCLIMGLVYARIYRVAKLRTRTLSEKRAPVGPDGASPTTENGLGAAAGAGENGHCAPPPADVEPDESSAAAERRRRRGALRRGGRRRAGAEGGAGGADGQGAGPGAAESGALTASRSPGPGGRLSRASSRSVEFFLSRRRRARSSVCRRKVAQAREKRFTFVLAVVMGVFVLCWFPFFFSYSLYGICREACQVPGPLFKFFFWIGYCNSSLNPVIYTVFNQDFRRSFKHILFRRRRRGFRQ
Chain of Voltage-gated potassium channel subunit beta-2 (Rattus norvegicus) (P62483 whole entry, looked up): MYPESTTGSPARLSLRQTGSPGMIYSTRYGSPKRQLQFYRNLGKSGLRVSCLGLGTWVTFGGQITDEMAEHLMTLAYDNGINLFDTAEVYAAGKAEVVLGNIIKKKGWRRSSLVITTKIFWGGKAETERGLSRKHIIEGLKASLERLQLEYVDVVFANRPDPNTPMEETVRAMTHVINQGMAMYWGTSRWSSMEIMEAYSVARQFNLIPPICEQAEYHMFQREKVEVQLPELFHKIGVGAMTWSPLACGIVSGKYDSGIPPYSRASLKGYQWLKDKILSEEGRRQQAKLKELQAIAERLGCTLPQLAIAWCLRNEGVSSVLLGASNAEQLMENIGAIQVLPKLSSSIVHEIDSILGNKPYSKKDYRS

Consider `Nn1cnnc1SCC(=O)Nc1ccc2c(c1)OCCO2`, for which the cell count in experiment [1] is 553. The inhibition was 7.2% (inactive) in experiment [1], -74.7% (inactive) in experiment [3], 1.38% (inactive) in experiment [7] and -17% (inactive) in experiment [8]. Besides, the inhibition of aggregation in experiment [2] is -23.3% (inactive). The nuclei count is 96% in experiment [2] and 208% in experiment [3]. In experiment [4], the fluorescence slope was -0.351 (inactive). In experiment [5], the NADPH fluorescence slope is -8.3e-06 (inactive). In addition, in experiment [6], the slope is 0.00546 (inactive).
Consider `CCOc1ccccc1OCCCCN1CCCC1`, for which the cell count in experiment [1] was found to be 608. In addition, the inhibition in experiment [1] is 10.2% (inactive); in experiment [3] it was -99% (inactive); in experiment [7] it was 7.96% (inactive); in experiment [8] it was 35.8% (inactive). For the same molecule, the inhibition of aggregation in experiment [2] is 15.7% (inactive). Besides, the nuclei count worked out at 100% in experiment [2] and 122% in experiment [3]. In experiment [4], the fluorescence slope is -0.47 (inactive). Besides, the NADPH fluorescence slope in experiment [5] is -5.2e-06 (inactive). The slope in experiment [6] is 0.00972 (active).
Consider `CCOC(=O)CSC1=C(C#N)C(c2ccc(C)o2)CC(=O)N1` (centres undefined), for which the cell count in experiment [1] was 557. The inhibition in experiment [1] is 14.4% (inactive); in experiment [3] it was -60% (inactive); in experiment [7] it was 10.4% (inactive); in experiment [8] it was 87.6% (active). The inhibition of aggregation in experiment [2] was 29.1% (inactive). For the same molecule, the nuclei count was found to be 3.4% in experiment [2] and 95% in experiment [3]. Further, in experiment [4], the fluorescence slope is -0.511 (inactive). Moreover, in experiment [5], the NADPH fluorescence slope was -2e-05 (inactive). In addition, the slope in experiment [6] was 0.00803 (inactive).
Consider `COCCn1c(SCC(=O)Nc2cccc(OC)c2)nnc1-c1ccc(Cl)cc1`, for which the cell count in experiment [1] came to 467. Also, the inhibition was 6.7% (inactive) in experiment [1], -19.6% (inactive) in experiment [3], 16.4% (inactive) in experiment [7] and 22.6% (inactive) in experiment [8]. For the same molecule, in experiment [2], the inhibition of aggregation is 8.5% (inactive). Further, the nuclei count in experiment [2] is 94.1%; in experiment [3], 97.1%. For the same molecule, the fluorescence slope in experiment [4] was -0.598 (inactive). Moreover, in experiment [5], the NADPH fluorescence slope was -2.9e-05 (inactive). In experiment [6], the slope was 0.00322 (inactive).
Turning to `C/C(N)=C(/C#N)C(=O)CSc1nnc(Nc2c(C)cccc2C)s1`, the cell count in experiment [1] turned out to be 354. Moreover, the inhibition in experiment [1] was 13.1% (inactive); in experiment [3] it was -30.9% (inactive); in experiment [7], 6.86% (inactive); in experiment [8], 2.86% (inactive). The inhibition of aggregation in experiment [2] is 8.1% (inactive). Also, the nuclei count in experiment [2] was found to be 70.3%; in experiment [3], 119%. Besides, the fluorescence slope in experiment [4] was -0.586 (inactive). In addition, the NADPH fluorescence slope in experiment [5] was -5.6e-05 (inactive). Further, the slope in experiment [6] is 0.00543 (inactive).
As to `O=C(NCc1cccs1)C1CC(=O)N(c2ccccc2)C1` (centres undefined), the cell count in experiment [1] stood at 345. The inhibition in experiment [1] was -0.5% (inactive); in experiment [3] it was -28.7% (inactive); in experiment [7], 2.75% (inactive); in experiment [8], 4.93% (inactive). Also, the inhibition of aggregation in experiment [2] is 11.8% (inactive). In addition, the values for the nuclei count in experiment [2] and in experiment [3] were 98.2% and 84%, respectively. Moreover, the fluorescence slope in experiment [4] is -0.625 (inactive). Besides, the NADPH fluorescence slope in experiment [5] is 3.2e-06 (inactive). Besides, in experiment [6], the slope is 0.00459 (inactive).
Turning to `CCOC(=O)CCc1c(C)nc2cc(-c3ccc(F)cc3)[nH]n2c1=O`, the cell count in experiment [1] came to 249. For the same molecule, the inhibition is -7.1% (inactive) in experiment [1], -8.7% (inactive) in experiment [3], -3.01% (inactive) in experiment [7] and 22.2% (inactive) in experiment [8]. For the same molecule, the inhibition of aggregation in experiment [2] is 3% (inactive). Moreover, the nuclei count in experiment [2] was determined as 85%; in experiment [3], 107%. In addition, the fluorescence slope in experiment [4] was -0.457 (inactive). For the same molecule, in experiment [5], the NADPH fluorescence slope was -3.9e-05 (inactive). Moreover, the slope in experiment [6] was 0.00335 (inactive).
As for `c1ccc(CN2C3=NCCCN3c3ccccc32)cc1`, the cell count in experiment [1] was determined as 361. Further, the inhibition in experiment [1] was -4.7% (inactive); in experiment [3], -3.7% (inactive); in experiment [7], 11.4% (inactive); in experiment [8], 22.1% (inactive). Also, the inhibition of aggregation in experiment [2] was -10.1% (inactive). Moreover, the nuclei count is 97.9% in experiment [2] and 117% in experiment [3]. In addition, the fluorescence slope in experiment [4] was -0.601 (inactive). The NADPH fluorescence slope in experiment [5] was -1.3e-05 (inactive). Also, in experiment [6], the slope was 0.00493 (inactive).
`Cc1cc(C)c(NC(=O)C2CSCCS2)c(C)c1` (centres undefined): the cell count in experiment [1] turned out to be 484. Besides, the inhibition in experiment [1] is 4.7% (inactive); in experiment [3], -55.7% (inactive); in experiment [7], -3.4% (inactive); in experiment [8], -35.7% (inactive). Besides, the inhibition of aggregation in experiment [2] was 23.2% (inactive). Besides, the figures for the nuclei count in experiment [2] and in experiment [3] were 96% and 111%, respectively. Further, the fluorescence slope in experiment [4] was -0.392 (inactive). In experiment [5], the NADPH fluorescence slope is -6.2e-05 (inactive). Besides, the slope in experiment [6] is 0.00428 (inactive).
On to `CCOc1ccc(N2CC(C(=O)Nc3cccc(C)c3C)CC2=O)cc1` (centres undefined), for which the cell count in experiment [1] stood at 694. In addition, the inhibition in experiment [1] is 0.6% (inactive); in experiment [3] it was -61.5% (inactive); in experiment [7] it was 8.36% (inactive); in experiment [8], 8.88% (inactive). In addition, the inhibition of aggregation in experiment [2] is 12.5% (inactive). Further, the nuclei count stood at 85.4% in experiment [2] and 114% in experiment [3]. In experiment [4], the fluorescence slope was -0.608 (inactive). Moreover, the NADPH fluorescence slope in experiment [5] was -1.8e-05 (inactive). In experiment [6], the slope is 0.00361 (inactive).
For `COc1ccccc1N1CCN(C(=O)N2CCOCC2)CC1`, the cell count in experiment [1] was 683. In addition, the inhibition in experiment [1] was -8.1% (inactive); in experiment [3], -80.8% (inactive); in experiment [7], 19% (inactive); in experiment [8], 26.2% (inactive). The inhibition of aggregation in experiment [2] is -2.9% (inactive). The figures for the nuclei count in experiment [2] and in experiment [3] were 100% and 107%, respectively. For the same molecule, the fluorescence slope in experiment [4] is -0.417 (inactive). In experiment [5], the NADPH fluorescence slope was -6.2e-05 (inactive). In experiment [6], the slope is 0.00512 (inactive).
On to `CCOC(=O)N1CCN(S(=O)(=O)c2ccc(OCC)c(C)c2)CC1`, for which the cell count in experiment [1] was found to be 604. In addition, the inhibition in experiment [1] is -11.1% (inactive); in experiment [3], 8.2% (inactive); in experiment [7] it was 0.885% (inactive); in experiment [8], 11.9% (inactive). Also, the inhibition of aggregation in experiment [2] was -7.7% (inactive). The nuclei count turned out to be 106% in experiment [2] and 102% in experiment [3]. Further, the fluorescence slope in experiment [4] was -0.625 (inactive). For the same molecule, the NADPH fluorescence slope in experiment [5] was -3.8e-06 (inactive). Moreover, the slope in experiment [6] is 0.00615 (inactive).
For `O=C(Nc1nnc(CCN2CCCCC2)s1)C1CCCCC1`, the cell count in experiment [1] stood at 455. In addition, the inhibition was -11.2% (inactive) in experiment [1], -31.8% (inactive) in experiment [3], 15.1% (inactive) in experiment [7] and 16.5% (inactive) in experiment [8]. Besides, the inhibition of aggregation in experiment [2] is 7% (inactive). In addition, the nuclei count came to 113% in experiment [2] and 102% in experiment [3]. For the same molecule, the fluorescence slope in experiment [4] was -0.411 (inactive). In addition, in experiment [5], the NADPH fluorescence slope was -6e-05 (inactive). Besides, in experiment [6], the slope is 0.00451 (inactive).
As to `COc1ccc(S(=O)(=O)NCCC(=O)NC2CCCCCCC2)cc1`, the cell count in experiment [1] came to 293. Further, the inhibition was 2.8% (inactive) in experiment [1], -89.3% (inactive) in experiment [3], 17.8% (inactive) in experiment [7] and 26% (inactive) in experiment [8]. Besides, the inhibition of aggregation in experiment [2] was 13.6% (inactive). The nuclei count in experiment [2] was 95%; in experiment [3], 97%. The fluorescence slope in experiment [4] is -0.4 (inactive). In experiment [5], the NADPH fluorescence slope is -8.9e-05 (inactive). For the same molecule, the slope in experiment [6] is 0.00674 (inactive).
